In the supplement of paper PMC10849652:
Targets with a hit are over-represented here; the source holds about 7,900 in all. About 0.6% of all pairs of compound and target were hits.

How the values were obtained:
Assay in all cases: log2 fold change, soluble protein after heating vs DMSO (PISA); higher = thermal stabilisation; K562 cells, 10 uM, 30 min; active = over 0.2 and 3.5 SD of the protein, either way, in both replicates (recomputed)
YWHAB = YWHAB (UniProt P31946)
How it was run: (§1)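 For each measurement, 10 μM compound was applied for 30 min to K562 cells at 2×10^6 cells/mL. Aliquots were heated for 3 min across 48°C-58°C, pooled, and extracted in PBS with 0.5% NP-40 at 4°C; the supernatant after 21,000xg for 90 min was soluble protein. This was quantified by TMTpro 16plex LC-MS/MS with channel sums equalised, and thermal stability was reported relative to control samples from duplicates, on a log2 fold-change scale.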

YWHAQ = YWHAQ (UniProt P27348)
How it was run: as §1

YWHAZ [1] = target: YWHAZ (UniProt E7ESK7)
How it was run: as §1

YWHAZ [2] = target: YWHAZ (UniProt P63104)
How it was run: as §1

YY1 = YY1 (UniProt P25490)
How it was run: as §1

ZADH2 = ZADH2 (UniProt Q8N4Q0)
How it was run: as §1

ZBTB17 isoform 2 = ZBTB17 isoform 2 (UniProt Q13105)
How it was run: as §1

ZBTB21 = ZBTB21 (UniProt Q9ULJ3)
How it was run: as §1

ZC3H18 = ZC3H18 (UniProt Q86VM9)
How it was run: as §1

ZC3H8 = ZC3H8 (UniProt Q8N5P1)
How it was run: as §1

ZC3HC1 = ZC3HC1 (UniProt Q86WB0)
How it was run: as §1

ZCCHC9 = ZCCHC9 (UniProt Q8N567)
How it was run: as §1

ZDHHC17 = ZDHHC17 (UniProt Q8IUH5)
How it was run: as §1

ZDHHC20 = ZDHHC20 (UniProt Q5W0Z9)
How it was run: as §1

ZDHHC5 = ZDHHC5 (UniProt Q9C0B5)
How it was run: as §1

ZBTB43 = ZBTB43 (UniProt O43298)
How it was run: as §1

ZDHHC7 isoform 2 = ZDHHC7 isoform 2 (UniProt Q9NXF8)
How it was run: as §1

ZDHHC8 isoform 3 = ZDHHC8 isoform 3 (UniProt Q9ULC8)
How it was run: as §1

ZDHHC6 = ZDHHC6 (UniProt Q9H6R6)
How it was run: as §1

Measured: log2 fold change

Chain of YWHAB (P31946 whole entry, looked up): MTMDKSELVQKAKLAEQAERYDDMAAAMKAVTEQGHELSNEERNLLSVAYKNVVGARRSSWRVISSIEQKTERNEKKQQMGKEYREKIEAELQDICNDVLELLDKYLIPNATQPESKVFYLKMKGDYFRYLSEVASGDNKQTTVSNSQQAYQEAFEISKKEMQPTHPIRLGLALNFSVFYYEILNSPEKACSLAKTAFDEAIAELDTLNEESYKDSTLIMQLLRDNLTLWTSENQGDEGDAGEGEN
Chain of ZDHHC5 (Q9C0B5 whole entry, looked up): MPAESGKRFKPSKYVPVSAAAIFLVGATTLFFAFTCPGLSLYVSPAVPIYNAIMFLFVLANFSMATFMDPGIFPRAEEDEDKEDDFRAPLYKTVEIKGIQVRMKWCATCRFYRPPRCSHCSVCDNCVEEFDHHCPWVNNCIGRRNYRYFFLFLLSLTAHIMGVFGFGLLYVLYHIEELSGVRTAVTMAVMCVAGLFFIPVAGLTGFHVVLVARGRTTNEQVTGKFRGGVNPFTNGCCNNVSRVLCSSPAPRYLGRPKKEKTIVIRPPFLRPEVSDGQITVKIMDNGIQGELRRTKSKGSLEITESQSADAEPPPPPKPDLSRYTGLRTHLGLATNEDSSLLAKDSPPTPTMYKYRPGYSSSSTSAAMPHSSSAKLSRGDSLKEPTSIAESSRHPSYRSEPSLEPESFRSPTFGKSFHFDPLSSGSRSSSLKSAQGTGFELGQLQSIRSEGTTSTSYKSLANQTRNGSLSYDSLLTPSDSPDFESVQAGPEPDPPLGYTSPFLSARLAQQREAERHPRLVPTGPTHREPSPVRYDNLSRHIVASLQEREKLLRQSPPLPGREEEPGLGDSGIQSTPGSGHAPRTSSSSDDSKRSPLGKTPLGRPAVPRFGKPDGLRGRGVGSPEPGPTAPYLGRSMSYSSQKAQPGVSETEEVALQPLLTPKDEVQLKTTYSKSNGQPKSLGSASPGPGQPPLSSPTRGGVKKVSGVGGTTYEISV
Chain of ZADH2 (Q8N4Q0 whole entry, looked up): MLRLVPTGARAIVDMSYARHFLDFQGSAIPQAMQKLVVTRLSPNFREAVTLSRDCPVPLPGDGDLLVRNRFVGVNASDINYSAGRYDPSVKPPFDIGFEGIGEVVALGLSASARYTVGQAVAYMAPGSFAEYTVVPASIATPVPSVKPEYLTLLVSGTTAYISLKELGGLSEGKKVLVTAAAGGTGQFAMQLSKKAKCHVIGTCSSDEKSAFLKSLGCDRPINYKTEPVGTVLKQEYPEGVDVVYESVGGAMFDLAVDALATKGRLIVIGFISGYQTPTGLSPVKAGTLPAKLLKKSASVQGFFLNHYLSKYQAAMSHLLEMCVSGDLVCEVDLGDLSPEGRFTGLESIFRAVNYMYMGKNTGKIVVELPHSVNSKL
Chain of YWHAZ (UniProt P63104) (P63104 whole entry, looked up): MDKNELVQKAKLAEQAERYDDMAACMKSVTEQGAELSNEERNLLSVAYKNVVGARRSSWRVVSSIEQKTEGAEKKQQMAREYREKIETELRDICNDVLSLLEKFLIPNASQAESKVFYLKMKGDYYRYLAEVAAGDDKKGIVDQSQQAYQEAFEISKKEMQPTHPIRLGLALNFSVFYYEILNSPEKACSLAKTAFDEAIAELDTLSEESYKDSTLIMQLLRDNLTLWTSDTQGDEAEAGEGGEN
Chain of ZC3H8 (Q8N5P1 whole entry, looked up): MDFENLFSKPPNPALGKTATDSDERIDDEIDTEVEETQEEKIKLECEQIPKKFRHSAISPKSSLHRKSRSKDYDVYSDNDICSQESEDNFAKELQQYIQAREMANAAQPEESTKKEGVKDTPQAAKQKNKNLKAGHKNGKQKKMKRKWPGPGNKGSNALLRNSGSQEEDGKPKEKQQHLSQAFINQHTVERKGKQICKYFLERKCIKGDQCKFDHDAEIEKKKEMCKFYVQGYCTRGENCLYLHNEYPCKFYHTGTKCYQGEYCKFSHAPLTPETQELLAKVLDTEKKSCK
Chain of ZDHHC8 isoform 3 (Q9ULC8 whole entry, looked up, canonical isoform): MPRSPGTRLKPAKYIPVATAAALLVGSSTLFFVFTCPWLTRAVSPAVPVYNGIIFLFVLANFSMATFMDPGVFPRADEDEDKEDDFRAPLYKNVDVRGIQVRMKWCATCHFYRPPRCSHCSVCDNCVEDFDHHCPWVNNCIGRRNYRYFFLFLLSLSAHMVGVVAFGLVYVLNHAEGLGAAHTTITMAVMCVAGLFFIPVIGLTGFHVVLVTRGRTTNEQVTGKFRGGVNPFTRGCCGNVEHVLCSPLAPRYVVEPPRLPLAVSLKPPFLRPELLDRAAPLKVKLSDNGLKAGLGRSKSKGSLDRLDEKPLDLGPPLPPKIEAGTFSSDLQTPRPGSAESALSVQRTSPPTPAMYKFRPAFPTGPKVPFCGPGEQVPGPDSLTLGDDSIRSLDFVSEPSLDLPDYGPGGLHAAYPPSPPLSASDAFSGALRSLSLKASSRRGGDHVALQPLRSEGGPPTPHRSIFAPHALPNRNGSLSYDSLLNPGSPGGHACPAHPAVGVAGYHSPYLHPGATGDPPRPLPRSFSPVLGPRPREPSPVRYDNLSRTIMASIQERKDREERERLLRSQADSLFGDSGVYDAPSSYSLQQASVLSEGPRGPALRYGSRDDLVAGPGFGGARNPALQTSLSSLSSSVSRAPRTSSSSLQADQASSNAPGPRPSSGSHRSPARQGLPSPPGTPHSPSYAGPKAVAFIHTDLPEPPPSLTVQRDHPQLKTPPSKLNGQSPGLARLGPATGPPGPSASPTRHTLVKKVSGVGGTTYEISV
Chain of ZC3HC1 (Q86WB0 whole entry, looked up): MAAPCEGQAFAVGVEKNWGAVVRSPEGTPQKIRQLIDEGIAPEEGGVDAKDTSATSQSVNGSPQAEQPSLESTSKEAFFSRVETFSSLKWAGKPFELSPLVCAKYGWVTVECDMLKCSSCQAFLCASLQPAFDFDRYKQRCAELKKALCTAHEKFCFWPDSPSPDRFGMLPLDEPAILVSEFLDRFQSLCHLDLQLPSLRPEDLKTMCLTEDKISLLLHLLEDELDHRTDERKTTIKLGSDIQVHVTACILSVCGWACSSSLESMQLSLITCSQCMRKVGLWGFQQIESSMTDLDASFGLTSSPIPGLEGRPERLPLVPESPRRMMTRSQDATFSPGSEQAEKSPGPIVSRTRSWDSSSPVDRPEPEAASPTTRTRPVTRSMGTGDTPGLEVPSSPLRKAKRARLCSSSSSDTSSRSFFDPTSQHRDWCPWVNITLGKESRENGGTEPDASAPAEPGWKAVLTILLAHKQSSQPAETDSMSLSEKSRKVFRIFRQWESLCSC
Chain of ZDHHC20 (Q5W0Z9 whole entry, looked up): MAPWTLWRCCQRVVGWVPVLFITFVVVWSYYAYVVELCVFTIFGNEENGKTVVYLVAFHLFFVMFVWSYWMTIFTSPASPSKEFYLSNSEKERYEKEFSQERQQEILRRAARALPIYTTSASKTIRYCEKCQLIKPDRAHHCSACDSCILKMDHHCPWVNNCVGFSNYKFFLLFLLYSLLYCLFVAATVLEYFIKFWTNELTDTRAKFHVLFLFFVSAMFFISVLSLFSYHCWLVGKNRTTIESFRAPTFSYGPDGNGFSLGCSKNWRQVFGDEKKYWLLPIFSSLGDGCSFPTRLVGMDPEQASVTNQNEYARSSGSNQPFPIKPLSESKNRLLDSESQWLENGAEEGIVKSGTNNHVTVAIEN
Chain of ZDHHC7 isoform 2 (Q9NXF8 whole entry, looked up, canonical isoform): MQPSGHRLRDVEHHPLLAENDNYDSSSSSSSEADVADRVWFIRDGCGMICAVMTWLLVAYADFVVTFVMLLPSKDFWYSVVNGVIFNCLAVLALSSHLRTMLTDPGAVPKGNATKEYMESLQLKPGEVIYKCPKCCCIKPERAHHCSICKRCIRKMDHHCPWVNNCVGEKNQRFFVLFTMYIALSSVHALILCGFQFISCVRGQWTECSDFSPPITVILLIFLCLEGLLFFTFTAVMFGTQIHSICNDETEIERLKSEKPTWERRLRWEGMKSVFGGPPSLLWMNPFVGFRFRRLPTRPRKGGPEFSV
Chain of ZDHHC17 (Q8IUH5 whole entry, looked up): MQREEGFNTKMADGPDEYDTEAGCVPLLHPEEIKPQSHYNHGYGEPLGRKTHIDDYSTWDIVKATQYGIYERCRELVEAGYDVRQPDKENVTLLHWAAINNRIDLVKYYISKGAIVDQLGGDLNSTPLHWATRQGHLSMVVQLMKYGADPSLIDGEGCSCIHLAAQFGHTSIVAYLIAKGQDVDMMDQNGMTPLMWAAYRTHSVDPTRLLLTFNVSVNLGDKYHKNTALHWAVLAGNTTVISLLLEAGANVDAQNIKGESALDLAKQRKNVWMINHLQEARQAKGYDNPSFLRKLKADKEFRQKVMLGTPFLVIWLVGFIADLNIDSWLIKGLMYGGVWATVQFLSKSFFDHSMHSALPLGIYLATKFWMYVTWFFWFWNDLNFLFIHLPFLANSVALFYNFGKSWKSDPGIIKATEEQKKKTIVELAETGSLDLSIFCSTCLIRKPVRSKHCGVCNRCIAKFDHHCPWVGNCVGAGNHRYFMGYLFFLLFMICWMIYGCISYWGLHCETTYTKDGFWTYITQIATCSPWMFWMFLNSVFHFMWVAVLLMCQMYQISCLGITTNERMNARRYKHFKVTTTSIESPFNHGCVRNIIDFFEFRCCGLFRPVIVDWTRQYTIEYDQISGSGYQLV
Chain of YY1 (P25490 whole entry, looked up): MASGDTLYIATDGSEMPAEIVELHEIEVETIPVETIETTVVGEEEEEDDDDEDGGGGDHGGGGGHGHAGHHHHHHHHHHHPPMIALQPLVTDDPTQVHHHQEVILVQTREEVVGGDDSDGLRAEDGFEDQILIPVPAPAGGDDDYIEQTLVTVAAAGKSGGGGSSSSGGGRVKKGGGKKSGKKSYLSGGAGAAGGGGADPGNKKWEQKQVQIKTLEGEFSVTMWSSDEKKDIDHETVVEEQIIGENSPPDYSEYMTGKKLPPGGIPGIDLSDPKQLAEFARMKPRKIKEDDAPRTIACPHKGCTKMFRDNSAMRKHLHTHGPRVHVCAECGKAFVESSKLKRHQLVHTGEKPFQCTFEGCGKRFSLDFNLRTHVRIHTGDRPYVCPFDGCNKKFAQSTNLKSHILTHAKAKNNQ

COc1cccc2cc(-c3nc([C@H]4CC[C@H](C(=O)O)CC4)n4ncnc(N)c34)[nH]c12
inactive: YWHAB 0.014 | YWHAQ -0.098 | YWHAZ [1] 0.187 | YWHAZ [2] -0.052 | YY1 0.009 | ZADH2 -0.059 | ZBTB17 isoform 2 -0.006 | ZBTB21 0.129 | ZC3H18 0.014 | ZC3H8 -0.02 | ZC3HC1 0.032 | ZCCHC9 -0.121 | ZDHHC17 0.003 | ZDHHC20 0.11 | ZDHHC5 -0.007

Cc1ccc(C(=O)N(CCCN)[C@@H](c2nc3cc(Cl)ccc3c(=O)n2Cc2ccccc2)C(C)C)cc1 [ispinesib]
inactive: YWHAB 0.053 | YWHAQ 0.241 | YWHAZ [1] -0.11 | YWHAZ [2] 0.149 | YY1 -0.147 | ZADH2 -0.107 | ZBTB21 -0.09 | ZBTB43 0.164 | ZC3H18 0.039 | ZC3H8 -0.016 | ZC3HC1 -0.027 | ZCCHC9 -0.353 | ZDHHC17 0.023 | ZDHHC20 -0.076 | ZDHHC5 -0.035 | ZDHHC7 isoform 2 0.126

O=C(O)c1ccc2c(c1)nc(Nc1cccc(Cl)c1)c1ccncc12 [silmitasertib]
inactive: YWHAB -0.014 | YWHAQ 0 | YWHAZ [1] -0.065 | YWHAZ [2] -0.078 | YY1 0.057 | ZADH2 0.053 | ZBTB17 isoform 2 0.023 | ZBTB21 0.104 | ZC3H18 0.135 | ZC3H8 0.035 | ZC3HC1 0.06 | ZCCHC9 0.095 | ZDHHC17 0.025 | ZDHHC20 0.08 | ZDHHC5 0.101

CN(CCOc1ccc(C[C@@H]2SC(=O)NC2=O)cc1)c1ccccn1 (racemic) [rosiglitazone]
inactive: YWHAB 0.038 | YWHAQ 0.012 | YWHAZ [1] 0.019 | YWHAZ [2] 0.008 | YY1 -0.015 | ZADH2 0.063 | ZBTB17 isoform 2 0.063 | ZBTB21 0.103 | ZBTB43 0.052 | ZC3H18 -0.036 | ZC3H8 -0.171 | ZC3HC1 0.086 | ZCCHC9 -0.131 | ZDHHC17 0.052 | ZDHHC20 0.059 | ZDHHC5 -0.016 | ZDHHC8 isoform 3 0.038

Cc1cc(Nc2cc(N3CCN(C)CC3)nc(Sc3ccc(NC(=O)C4CC4)cc3)n2)n[nH]1 [tozasertib]
inactive: YWHAB 0.019 | YWHAQ 0.046 | YWHAZ [1] 0.176 | YWHAZ [2] 0.045 | YY1 0.099 | ZADH2 0.014 | ZBTB17 isoform 2 0.299 | ZBTB21 -0.219 | ZBTB43 0.063 | ZC3H18 0.061 | ZC3H8 0.058 | ZC3HC1 0.047 | ZCCHC9 0.04 | ZDHHC17 -0.02 | ZDHHC20 0.006 | ZDHHC5 -0.057 | ZDHHC7 isoform 2 -0.04 | ZDHHC8 isoform 3 -0.041

NC1(Cc2ccc(Cl)cc2)CCN(c2ncnc3[nH]ccc23)CC1
inactive: YWHAB 0.028 | YWHAQ 0.029 | YWHAZ [1] 0.07 | YWHAZ [2] 0.059 | YY1 0.066 | ZADH2 0.008 | ZBTB17 isoform 2 -0.199 | ZBTB21 0.024 | ZBTB43 -0.053 | ZC3H18 -0.124 | ZC3H8 -0.01 | ZC3HC1 0.019 | ZCCHC9 -0.1 | ZDHHC17 0.022 | ZDHHC20 0.059 | ZDHHC5 0.071 | ZDHHC7 isoform 2 0 | ZDHHC8 isoform 3 0.063

Oc1cc(-c2nc(-c3ccccc3)[nH]c2-c2ccncc2)ccc1Cl
inactive: YWHAB -0.02 | YWHAQ 0.284 | YWHAZ [1] -0.068 | YWHAZ [2] 0.096 | YY1 -0.053 | ZADH2 0.121 | ZBTB21 -0.067 | ZBTB43 -0.064 | ZC3H18 0.015 | ZC3H8 -0.076 | ZC3HC1 0.024 | ZCCHC9 -0.271 | ZDHHC17 0.002 | ZDHHC20 -0.232 | ZDHHC5 0.01 | ZDHHC7 isoform 2 0.026

CCCCN(Cc1ccc(C(=O)NO)cc1)C(=O)Nc1ccccc1 [Nexturastat A]
inactive: YWHAB -0.048 | YWHAQ -0.063 | YWHAZ [1] 0.34 | YWHAZ [2] -0.051 | YY1 0.069 | ZADH2 0.005 | ZBTB21 0.106 | ZBTB43 -0.203 | ZC3H18 0.11 | ZC3H8 0.106 | ZC3HC1 -0.106 | ZCCHC9 0.311 | ZDHHC17 -0.086 | ZDHHC20 -0.149 | ZDHHC5 -0.001 | ZDHHC6 -0.06 | ZDHHC7 isoform 2 0.052 | ZDHHC8 isoform 3 -0.151

COc1cc(Nc2ncc3c(n2)-c2ccc(Cl)cc2C(c2c(F)cccc2OC)=NC3)ccc1C(=O)O [alisertib]
inactive: YWHAB 0.012 | YWHAQ -0.001 | YWHAZ [1] -0.041 | YWHAZ [2] -0.028 | YY1 -0.062 | ZADH2 0.021 | ZBTB17 isoform 2 0.136 | ZBTB21 -0.154 | ZC3H18 -0.085 | ZC3H8 -0.082 | ZC3HC1 0.024 | ZCCHC9 -0.083 | ZDHHC17 -0.02 | ZDHHC20 -0.052 | ZDHHC5 -0.107

O=C1NC(=NCc2cccs2)S/C1=C\c1ccc2ncccc2c1
inactive: YWHAB 0.023 | YWHAQ -0.201 | YWHAZ [1] -0.13 | YWHAZ [2] -0.154 | YY1 -0.014 | ZADH2 0.042 | ZBTB21 -0.024 | ZBTB43 -0.081 | ZC3H18 0.003 | ZC3H8 -0.062 | ZC3HC1 0.077 | ZCCHC9 -0.035 | ZDHHC17 0.064 | ZDHHC20 -0.125 | ZDHHC5 0.091 | ZDHHC7 isoform 2 0.161

NC1(c2ccc(-c3nc4ccn5c(=O)[nH]nc5c4cc3-c3ccccc3)cc2)CCC1
inactive: YWHAB -0.056 | YWHAQ 0.007 | YWHAZ [1] -0.206 | YWHAZ [2] 0.066 | YY1 0.011 | ZADH2 0.106 | ZBTB17 isoform 2 -0.143 | ZBTB21 0.047 | ZC3H18 0.032 | ZC3H8 0.181 | ZC3HC1 -0.091 | ZCCHC9 0.218 | ZDHHC17 -0.06 | ZDHHC20 -0.027 | ZDHHC5 -0.027

CC[C@H](C)[C@H](NC(=O)[C@H]([C@@H](C)CC)N(C)C(C)=O)C(=O)N[C@H](C(=O)N[C@@H](CC(C)C)C(=O)[C@@]1(C)CO1)[C@@H](C)O [epoxomicin]
inactive: YWHAB 0.018 | YWHAQ 0.111 | YWHAZ [1] -0.075 | YWHAZ [2] 0.041 | YY1 -0.003 | ZADH2 0.077 | ZBTB21 -0.168 | ZBTB43 -0.054 | ZC3H18 -0.059 | ZC3H8 -0.107 | ZC3HC1 0.1 | ZCCHC9 -0.303 | ZDHHC17 -0.044 | ZDHHC20 -0.102 | ZDHHC5 -0.083 | ZDHHC6 -0.052 | ZDHHC7 isoform 2 0.124 | ZDHHC8 isoform 3 -0.037

O=C1NC(=O)C(c2cnc3ccccn23)=C1c1cn2c3c(cc(F)cc13)CN(C(=O)N1CCCCC1)CC2
inactive: YWHAB -0.04 | YWHAQ -0.095 | YWHAZ [1] -0.239 | YWHAZ [2] -0.025 | YY1 -0.013 | ZADH2 -0.043 | ZBTB21 -0.226 | ZBTB43 0.196 | ZC3H18 0.03 | ZC3H8 0 | ZC3HC1 -0.132 | ZCCHC9 0.229 | ZDHHC17 0.043 | ZDHHC20 0.079 | ZDHHC5 -0.014 | ZDHHC6 0.089 | ZDHHC7 isoform 2 -0.021 | ZDHHC8 isoform 3 0.029

CC(C)C[C@@H](C=O)NC(=O)[C@H](CC(C)C)NC(=O)[C@H](CC(C)C)NC(=O)OCc1ccccc1
inactive: YWHAB -0.003 | YWHAQ -0.184 | YWHAZ [1] 0.019 | YWHAZ [2] -0.098 | YY1 0.091 | ZADH2 -0.045 | ZBTB21 -0.013 | ZBTB43 0.05 | ZC3H18 -0.042 | ZC3H8 0.045 | ZC3HC1 -0.101 | ZCCHC9 0.305 | ZDHHC17 -0.057 | ZDHHC20 -0.153 | ZDHHC5 -0.029 | ZDHHC7 isoform 2 -0.069

CCN(CCCOc1ccc2c(Nc3cc(CC(=O)Nc4cccc(F)c4)[nH]n3)ncnc2c1)CCOP(=O)(O)O [barasertib]
inactive: YWHAB 0.003 | YWHAQ 0.006 | YWHAZ [1] 0.114 | YWHAZ [2] -0.002 | YY1 -0.01 | ZADH2 0.049 | ZBTB17 isoform 2 -0.048 | ZBTB21 -0.043 | ZBTB43 -0.105 | ZC3H18 -0.05 | ZC3H8 -0.075 | ZC3HC1 0.108 | ZCCHC9 -0.094 | ZDHHC17 0.067 | ZDHHC20 0.022 | ZDHHC5 -0.001 | ZDHHC8 isoform 3 0.028

O=C1NC(=O)/C(=C\c2ccc3nccnc3c2)S1
inactive: YWHAB 0.023 | YWHAQ 0.003 | YWHAZ [1] -0.01 | YWHAZ [2] -0.012 | YY1 0.004 | ZADH2 -0.05 | ZBTB17 isoform 2 0.171 | ZBTB21 0.156 | ZBTB43 -0.054 | ZC3H18 0.035 | ZC3H8 0.044 | ZC3HC1 0.021 | ZCCHC9 -0.015 | ZDHHC17 0.11 | ZDHHC20 0.095 | ZDHHC5 0.007 | ZDHHC8 isoform 3 -0.002

C=CC(=O)N1CCC[C@@H](n2nc(-c3ccc(Oc4ccccc4)cc3)c3c(N)ncnc32)C1 [ibrutinib]
inactive: YWHAB -0.013 | YWHAQ 0.002 | YWHAZ [1] -0.167 | YWHAZ [2] 0.019 | YY1 -0.032 | ZADH2 0.125 | ZBTB17 isoform 2 -0.05 | ZBTB21 -0.174 | ZBTB43 0.064 | ZC3H18 0.002 | ZC3H8 0.03 | ZC3HC1 -0.041 | ZCCHC9 0.06 | ZDHHC17 -0.029 | ZDHHC20 -0.004 | ZDHHC5 0.02 | ZDHHC8 isoform 3 0.043
